Assay results taken from ChEMBL document CHEMBL4513216, “Probing the Open Global Health Chemical Diversity Library for Multistage-Active Starting Points for Next-Generation Antimalarials” (ACS Infect Dis, 2020).
About 8,600 (12%) of roughly 69,000 compounds showed an effect of 50% or more. The list comes from a sample in which strong results are over-represented; it also holds similar structures and randomly drawn compounds.

test system: Plasmodium berghei; test: Screen against P. berghei liver stage (PbLuc), transformed with Luciferase, at 10uM; assay type: functional, HepG2; conditions: tested at 10 uM

Structure (SMILES) | INHIBITION
O=C(Nc1ccc(Cl)cn1)C1CCCN(CCc2ccccn2)C1 (configuration not stated) | 48.3%
COCCCNc1c(-c2ccccc2)c(=O)c1=O | 25.3%
CC(C)CC(Cc1cccc(Br)c1)C(=O)O (configuration not stated) | 65.4%
CS(=O)(=O)N1C[C@H]2CC[C@@H](C1)N(C(=O)Cn1nc3ccccc3n1)C2 | 21.7%
Cc1ccccc1N1CCCN(C(=O)CC2CN(C(C)C)CCO2)CC1 (configuration not stated) | 60.3%
CCN1CCOC(CNCc2csc(C)n2)C1 (configuration not stated) | -65.3%
O=C(NCCN1CCc2ccccc21)c1cc(-c2ccc(O)cc2)n[nH]1 | 68.9%
CC(C)c1nnc2n1CCN(c1nc3ccccc3o1)C2 | 16.8%
COC(=O)c1ccnn1COc1ccc(Cl)cc1 | 16%
COc1cc(N2C[C@H](C(=O)NC3CC3)[C@@H]3CCO[C@@H]3C2)ncn1 | 12.7%
CN(C)Cc1cncc2c1CCN(Cc1ccoc1)C2 | 24.9%
O=C1OCCN1CCN1CCCN(Cc2ccccc2F)CC1 | 15.1%
Cc1ccnn1CCNC(=O)c1cnc(N(C)C)nc1 | -43.452%
N#Cc1c(N)nc2c(c1-c1c[nH]nc1C1CCCCC1)CC(N)CC2 (configuration not stated) | -2.43%
NC(=O)C1CCN(c2cncc(-n3cccn3)n2)CC1 | 48.3%
CNC(=O)[C@@H]1C[C@@H](NC(=O)CCCc2cccs2)CN1C1CCOCC1 | 10.4%
COCCN1CCO[C@H]2CN(C(=O)c3ccncc3F)C[C@H]21 | -52.3%
NC(=O)CN1CCCC(Cc2ccc(N3CCOCC3)nn2)C1 (configuration not stated) | 15.9%
Cc1cc(C)cc(OCCC(=O)N2CCOCC2c2ncon2)c1 (configuration not stated) | 50.4%
Cc1cn[nH]c1C1COCCN1S(=O)(=O)c1cn[nH]c1 (configuration not stated) | 23.2%
Cc1ccc2c(c1)[C@@H](CC(=O)N1CCOCC1)CCO2 | 14.5%
COc1ncccc1CN1C[C@H]2C[C@@H](C(=O)NCC3CC3)N(C)[C@H]2C1 | 29.7%
O=C(Cc1ccccc1)N1CCC2(CC1)COCCN2CC1CC1 | 6.6%

Structure (SMILES) | INHIBITION
CSC1(CNC(=O)NC(C)c2ccc(F)c(F)c2)CCOCC1 (configuration not stated) | 65.3%
CC1c2ncc(CN3CCN(C)CC3)n2CCN1Cc1cnn(C)c1 (configuration not stated) | 33.2%
C=C1C(C)(C)[C@@H]2CC[C@]1(C(=O)N1CCC(n3cc(CCO)nn3)CC1)C2 | -10.9%
O=C(Nc1ccc2c(c1)OCCO2)N1CCCN(Cc2cccs2)CC1 | -14.1%
CN(Cc1ccccc1)C1(C(=O)O)Cc2ccccc2C1 | 26.1%
O=C(c1ccc(N2CCCC2)nc1)N1CCCC(n2cncn2)C1 (configuration not stated) | -29.5%
Cc1ccc(CN2CCn3c(CNS(C)(=O)=O)nnc3C2)s1 | 50.9%
CC(C)c1noc(OCC(=O)N(C)C(C)C)n1 | -13.6%
Cc1cc(F)c2c(c1)CCCN2Cc1cc(=O)n(C)c(=O)n1C | -14.2%
Cc1ccc(CN2C[C@H]3C[C@H](C(=O)NCC4CC4)N(C)[C@H]3C2)o1 | 18.6%
CCCc1nnc(N2CCN(C3CCCC3)CC2)o1 | 26.5%
COc1ccc2nc(C3CC3)cc(C(=O)NCc3noc(C)n3)c2c1 | 57.2%
O=C(CCNS(=O)(=O)c1ccc(Cl)cc1)NCc1ccoc1 | -11.6%
COCCN1CC[C@]2(CN(Cc3ccccn3)C[C@H]2C)C1=O | -2.03%
COCCN1CCC(CN(CC2CCCO2)C(=O)CCNC(C)=O)CC1 (configuration not stated) | -14.9%
c1csc(CN(Cc2ccsc2)CC2CCCO2)n1 (configuration not stated) | -12.2%
O=C(c1ccco1)N1CCC2(CCC(=O)N2Cc2ccccc2)CC1 | 33.4%
COCC1CC2(CCN(CC3CC3)CC2)CN1Cc1ccccn1 (configuration not stated) | 13.1%
COc1cccc(-c2cc(C(=O)NCCCn3nc(C)cc3C)[nH]n2)c1 | -68.9%
O=C(NCCNc1ncccn1)N1CCCC1c1ccc(F)cc1 (configuration not stated) | 6.11%
COCCN1CCN(Cc2cnc(C(C)C)nc2)CC1 | 53.2%
Cc1nc(CN(C)c2nccc(N(C)C)n2)cs1 | 51.5%
CCc1ccc(CN(C)Cc2nc(COc3ccccc3)no2)nc1 | 29.6%

Structure (SMILES) | INHIBITION
COCCN1CCC(NC(=O)C/C=C/c2ccc(C(C)C)cc2)CC1 | 61.1%
COc1ccc(C(NCc2cccc(O)c2)C2CC2)cc1 (configuration not stated) | 3.84%
Nc1nc(N)c2c(n1)OC1(CCCN(Cc3nccs3)CC1)C2 (configuration not stated) | 10.25%
Cc1ncsc1CNc1cccc(OCCN2CCCC2)c1 | 48.5%
O=C(CSc1nncs1)N1CCN(Cc2ccc(Cl)s2)CC1 | 2.37%
CCOCC(=O)NCC(Cc1cccc(F)c1)n1cccc1 (configuration not stated) | 47.2%
CC(C)c1ncc(-c2cc(C3CCC3)nc(N)c2C#N)cn1 | 62.6%
N#Cc1cccc(OCCN2CCCC2C(=O)N2CCSCC2)c1 (configuration not stated) | 55.3%
Cc1ccsc1CNCC1CCCN1c1cccnn1 (configuration not stated) | -36.25%
O=C(O)CC(NC(=O)CCCc1cccs1)c1ccc(F)cc1 (configuration not stated) | 18.4%
Cc1ccc(CCN2CCCC23Cc2ccccc2CNC3=O)cc1 (configuration not stated) | 54.9%
Brc1cc2c(cc1CN1CCC(N3CCCCC3)CC1)OCCO2 | 77.9%
Cc1cc(C(=O)NC2CCC3(CCC(=O)N3)CC2)no1 (configuration not stated) | -20.8%
CO[C@H]1C[C@@H](O)C12CCN(CCOc1ccc(Cl)cc1)CC2 | 44.6%
COc1ccccc1C(=O)N1CCN(C(=O)CCCc2cn[nH]c2)CC1 | 32%
Cc1nc2ccccc2n1CCNCc1cccc(C#N)c1 | 17.5%
COc1ccccc1CNC(=O)CNc1ccccc1C(C)=O | -33.4%
Cc1cc(-c2cnc(N(C)C)nc2C2CCCCN2C(=O)C2CC2)on1 (configuration not stated) | -11.59%
Cc1nc(CN2CCCn3c(nc(Cn4ccnc4)cc3=O)C2)cs1 | -16.6%
CS(=O)(=O)N[C@@H]1CCO[C@]2(CCN(C(=O)c3cscn3)C2)C1 | 35.7%
COc1ccccc1CC1CCCN(CC(=O)NC2CC2)C1 (configuration not stated) | -25.9%
CCOc1ccc(NC(=O)N(C)Cc2cnn(C)c2)c(C)c1 | 11.9%
COc1ccc(Cn2c(=O)n(C)c(=O)c3sccc32)cc1 | 75.7%

Structure (SMILES) | INHIBITION
Cn1cc(N2C[C@@H]3CN(S(=O)(=O)C4CC4)C[C@@H]3C2=O)cn1 | 9.79%
CNC(=O)NC(C)c1nc(-c2ccc(Br)cc2)no1 (configuration not stated) | 47.8%
O=C(N[C@@H]1CN(Cc2ccoc2)C[C@@H]2CCCO[C@@H]21)C1CCC1 | 72%
O=C(c1cc(C2CC2)on1)N1CCCC(n2cncn2)C1 (configuration not stated) | 56.6%
CCc1nc(CC(=O)N2CCCC2Cn2cccn2)cs1 (configuration not stated) | 2.61%
CCc1noc(C(C)N2CCC(O)CC2)n1 (configuration not stated) | 37.9%
COCCN1CCO[C@@H]2CN(C(=O)COc3ccc(C)cc3)C[C@@H]2C1 | 37.9%
Cn1cccc1C(=O)N1CCN(Cc2ccncc2)c2ncccc2C1 | -33%
O=C(CN1C(=O)CCC1=O)NCC1(O)CCc2ccccc21 (configuration not stated) | 5.58%
O=C(c1cc2ccccc2[nH]1)N1CCCCC1Cn1cccn1 (configuration not stated) | 48.1%
N#Cc1ccnc(N2CCN(Cc3cccc(F)c3)CC2)c1 | -23.7%
COc1ccc2c(c1)CCCN2Cc1nc(C)c(C)o1 | 19.8%
CC(C)c1noc(CCNC(=O)N2CCSC(C(C)C)C2)n1 (configuration not stated) | 37.9%
O=C(O)c1sccc1Oc1ccc(NC(=O)C2CC2)cc1 | 22.6%
CC(C)N1CCc2[nH]nc(C(=O)N3CCOCC3)c2C1 | -1.12%
COc1cccc(C(=O)NS(=O)(=O)c2cncc(Br)c2)c1OC | 15.1%
Cc1cc(C(C)NCCN2CCC(N(C)C)CC2)c(C)s1 (configuration not stated) | 46.6%
COCCCN(C)C1CCCN(Cc2noc(C3CC3)n2)C1 (configuration not stated) | 44.1%
CNc1cc(C)nc(NCc2cc(C)cc3c(C)c(C)[nH]c23)n1 | 76.7%
CCN(CC)C(=O)c1cc(C2CCCN2C)ccn1 (configuration not stated) | 47.2%
N#CC1(NC(=O)c2cc(Cl)c3c(c2)OCCCO3)CCC1 | -14.2%
CNS(=O)(=O)c1cccc(CNC(=O)c2cnn(C)c2C)c1 | 11.3%
COc1cc(-c2nc(N)n[nH]2)cc(OC)c1OC | 20.4%

Structure (SMILES) | INHIBITION
Cc1oc(C)c(C(=O)NCc2ccccc2CN(C)C)c1C | 25.55%
CCSc1cc(C(=O)NCCNC(=O)Cc2ccccc2)ccn1 | 26.9%
c1cncc(CN(Cc2ccc(-n3ccnc3)cc2)CC2CCCO2)c1 (configuration not stated) | 23.2%
COC(=O)c1cnc2c(c(C)nn2C)c1OC | 66.8%
Cc1ccccc1CN(Cc1ccncc1)CC(C)C | 21.5%
CC(c1cccc(S(N)(=O)=O)c1)N(C)CCCOc1ccccc1 (configuration not stated) | 23.4%
CC1CN(C(=O)CN(Cc2ccccc2Cl)C2CCCC2)CCO1 (configuration not stated) | -0.219%
O=C(CCOc1ccc(Cl)cc1)N1CCN(c2cnccn2)CC1 | 3.19%
COCCSCC(=O)NC1(c2cccc(Br)c2)CC1 | 54.4%
Cc1nccn1CCC1CCCCN1Cc1ccc(N(C)C)nc1 (configuration not stated) | -38.9%
O=C(NCc1ccco1)N1CCCCC1c1nc(-c2ccncc2)no1 (configuration not stated) | -31%
CC[C@@H]1N(Cc2nccs2)CCC[C@]12CCC(=O)N2CCOC | 16.4%
CC(C)[C@@H](CO)Nc1cc(-c2cn[nH]c2)ncn1 | 56%
Cc1nn(C)c(N(C)C)c1CNCc1cccnc1N(C)C | -17.4%
O=C(c1ccoc1)N1CCC2(CCCN(c3ncc(F)cn3)C2)C1 (configuration not stated) | 53%
C=C(C)COc1ccc(C(=O)NCC2CC(CC)=NO2)cc1 (configuration not stated) | 6.26%
Cc1cc(CN2CCN(C(=O)NC(C)Cn3cccn3)CC2)no1 (configuration not stated) | -17.78%
O=C(c1cccc(F)c1)N(CCCO)S(=O)(=O)c1cccs1 | -38.8%
N#CC1(C(=O)N2CCN(Cc3cscn3)CC2)CCCCC1 | 25.6%
CCn1ccc(C(=O)N2CCOC(c3nc(-c4cccs4)no3)C2)n1 (configuration not stated) | 42.6%
